From PubChem
The list is not random: actives were taken first. Their share in the collection is about 7.9%.
Marburg entry inh: blocks Marburg virus binding to or entry into cells | Potency, µM (doses to about 37.8 µM), inactives show at the highest dose activity change, negative = inhibition, hits mostly inhibitors | AID 540276 | Marburg virus pseudotyped entry inhibition, cell reporter | 1.8% of 300,000 active; calls by dose curve; tested in HEK293 cells; note: potency is the fitted concentration of half-maximal effect
HCMV antiviral: blocks human cytomegalovirus replication; HFF cells, HCMV-luciferase reporter, 72 h; stronger effect = lower value; activity change, negative = inhibition, % at 57.5 µM; 4.5% of 410,000 active; AID 1259415; in the data active = activity change below about -60%; inconclusive = no clear call, values can overlap the other calls; inactive = above about -39%
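Steps: HFFs plated, 16 h 37C; compounds added; HCMV-luciferase added to MOI 1 PFU/cell; 72 h 37C; OneGlo reagent, 5 min room temperature; luminescence read, normalized to controls.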
Lassa entry inh: inhibitors of Lassa virus binding or cell entry; 1.2% of 300,000 active; Lassa virus pseudotype entry inhibition, cell reporter; Potency, µM (highest dose often 37.9 µM), inactives show at the top dose activity change, negative = inhibition, most hits filed as inhibitors; calls by dose curve; tested in HEK293 cells; note: potency is the fitted concentration of half-maximal effect; nearly all actives have a fitted effect of over 50% in size
HCV inhibitor: blocks hepatitis C virus | Huh7.5.1 HCVcc-Cre infection, luciferase reporter, 44 h | Potency, µM (doses to about 41.8 µM), for inactives: at the top dose activity change, negative = inhibition, actives largely listed as inhibitors | 3.4% of 340,000 active; active = well fitted inhibition curve with a large enough effect; inconclusive = small, poorly fitted or top-dose-only effect, or another doubt; inactive = no such curve, though single readings can be large or run the other way; note: potency is the fitted concentration of half-maximal effect
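A cell-based infection assay in which seeded cells (1,000 per well) receive test compound after 4 h, are inoculated with HCVcc-Cre at approximately 0.5 moi, and are incubated 44 h before luminescence detection.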
FMDV antiviral: antivirals against foot and mouth disease virus; FMDV antiviral cell-based qHTS; Potency, µM (highest dose often 57.9 µM), for inactives: at the top dose activity change, negative = inhibition, actives largely listed as inhibitors; 1.2% of 410,000 active; AID 1159524; calls by dose curve; tested in HEK293T cells; note: read-out not given here; potency is the fitted concentration of half-maximal effect; nearly all actives have a fitted effect of over 45% in size
* hit, by the source's call; [ ] = another dose, or the depositor's remark. % is set by controls: 0 for no effect and ±100 for the full control effect.

What do the screens show for `CCN(Cc1ccccc1)Cc1c(O)ccc2oc(C)c(C(=O)Nc3ccc(C)cc3C)c12`?
Marburg entry inh: inconclusive; HCMV antiviral: -12.3; Lassa entry inh: inconclusive; FMDV antiviral: inconclusive

How did CC(C)COCC(CN(Cc1ccccc1)c1ccccc1)N1CCCC1 (centres undefined) do in these assays?
Marburg entry inh: inconclusive; HCMV antiviral: -67.0*; Lassa entry inh: 13.4%; HCV inhibitor: 3.7%; FMDV antiviral: inconclusive

How did Oc1ccc(-c2onc(C(F)(F)F)c2-c2cscn2)c(O)c1 do in these assays?
Marburg entry inh: inconclusive; HCMV antiviral: inconclusive; Lassa entry inh: -5.8%; HCV inhibitor: inconclusive; FMDV antiviral: 0.0%

What do the screens show for `CC(=O)c1ccc(S(=O)(=O)N2CCN(CC(=O)Nc3ccc(Cl)c([N+](=O)[O-])c3)CC2)cc1`?
HCMV antiviral: -2.4; HCV inhibitor: -18.4%; FMDV antiviral: inconclusive

What do the screens show for `Clc1ccc(NNc2ccnc3cc(Cl)ccc23)cc1`?
Marburg entry inh: inconclusive; HCMV antiviral: -69.4*; Lassa entry inh: -3.4%; HCV inhibitor: -13.0%; FMDV antiviral: 9.2%

How did Cc1cc(OCCCCCN2CCCC2)ccc1Cl do in these assays?
HCMV antiviral: -14.8; HCV inhibitor: 10µM*; FMDV antiviral: -13.4%

How did COc1ccc(/C=N/Nc2ncnc3sc(C)c(C)c23)cc1 do in these assays?
Marburg entry inh: 15.7%; HCMV antiviral: -12.1; Lassa entry inh: 9.0%; HCV inhibitor: -19.4%; FMDV antiviral: 4.8%

What do the screens show for `COc1cccc(/C=N/Nc2nc(N3CCCC3)nc(N3CCCC3)n2)c1O`?
Marburg entry inh: 25.9µM*; HCMV antiviral: -34.7; Lassa entry inh: 16.1%; HCV inhibitor: -29.3%

How did CCc1ccc(NC(=O)Cn2c(=O)n(Cc3ccco3)c(=O)c3cccnc32)cc1 do in these assays?
Marburg entry inh: inconclusive; HCMV antiviral: -12.5; FMDV antiviral: -1.5%

Results for Cc1cccc(NC(c2ccc(C)s2)c2ccc3ccc(C)nc3c2O)n1 (centres undefined) ?
Marburg entry inh: 2.4%; HCMV antiviral: -94.7*; Lassa entry inh: 10.9%; HCV inhibitor: inconclusive; FMDV antiviral: inconclusive

How did CC(C)c1ccc(S(=O)(=O)c2cn(CC(=O)Nc3ccc(F)cc3)c3ccccc3c2=O)cc1 do in these assays?
Marburg entry inh: 0.3%[46.1 µM]; HCMV antiviral: -107.1*; Lassa entry inh: -3.9%[46.1 µM]; FMDV antiviral: -17.6%

How did COc1ccc(-n2c(C)c([N+](=O)[O-])c3ccc(O)c(CN4CCCCC4)c32)cc1 do in these assays?
Marburg entry inh: -0.9%; HCMV antiviral: -72.8*; Lassa entry inh: 9.7%; HCV inhibitor: -12.3%; FMDV antiviral: inconclusive

How did COc1cccc(CCNc2ncnc3sc(C(=O)N4CCOCC4)c(C)c23)c1 do in these assays?
FMDV antiviral: -7.5%

Results for c1ccc(COc2ccc(OCCCN3CCCC3)cc2)cc1 ?
Marburg entry inh: 13µM*; HCMV antiviral: 10.7; Lassa entry inh: inconclusive; HCV inhibitor: 10µM*; FMDV antiviral: -16.2%

Results for Cc1ccc(C(C)C)c(OCCCN(C)Cc2ccccc2)c1 ?
Marburg entry inh: 8.2µM*; HCMV antiviral: -26.9; Lassa entry inh: inconclusive; HCV inhibitor: -3.7%; FMDV antiviral: -7.0%

Results for COc1cc(CNCCCN2CCOCC2)ccc1OCC(=O)Nc1cccc(C(F)(F)F)c1 ?
Marburg entry inh: inconclusive; HCMV antiviral: 42.7; Lassa entry inh: inconclusive; HCV inhibitor: 10µM*; FMDV antiviral: 3.7%

How did CCN(CC)CCNC(=O)c1ccc2nc(CCc3ccccc3)oc2c1 do in these assays?
HCMV antiviral: 11.1; Lassa entry inh: 5.6%[46.1 µM]; FMDV antiviral: 22.4%

Results for COc1ccc2c3c(n(C)c2c1)[C@@H](CO)N(S(=O)(=O)c1ccccc1)CC31CCN(C)CC1 ?
HCMV antiviral: 80.9

What do the screens show for `CCN(CC)S(=O)(=O)c1ccc(-c2nnc(SCC(=O)N3c4ccccc4CC3C)n2CC)cc1` (centres undefined)?
Marburg entry inh: inconclusive; HCMV antiviral: inconclusive; Lassa entry inh: inconclusive; HCV inhibitor: inconclusive; FMDV antiviral: 20µM*
